Consider 14 compounds from PubChem BioAssay (NCI).

Among the test systems are T-47D breast; BT-549 breast; MDA-MB-435 melanoma; SW-620 colon; MCF7 breast; HCT-116 colon; HCC-2998 colon; KM12 colon.
Common to all, as to assay: NCI-60 one-dose screen, 48 h (100 = growth as untreated, 0 = no growth, -100 = all killed)
What all share (conditions): 10 µM unless noted

Compounds without any hit were thinned out: in the full panel of roughly 83,000, 20% have a hit.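 Growth was measured after 48 h exposure to one concentration of compound in 96-well plates. Values under 10 count as active.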 Values without a mark were called inactive. Calls of active or inactive are those of the source.

Turning to `O=c1[nH]c2ccc(Br)cc2c2c1C(c1ccc(Cl)cc1)c1c(ncn3nc(-c4ccco4)nc13)O2` (configuration not stated), the growth with T-47D breast is 60.9%; in the assay on BT-549 breast, 76.9%; in the assay with MDA-MB-435 melanoma, 85.2%; in the assay on SW-620 colon, 73.6%; with MCF7 breast it was 68.7%; in the assay with HCT-116 colon, 67.5%. The growth in the assay on HCC-2998 colon is 86.6%; in the assay on KM12 colon, 94.5%.
Turning to `Cc1ccc(-c2cc3nc(C(Cl)Cl)nc(-c4cccnc4)n3n2)cc1`, the growth in the assay on T-47D breast was 37.9%; with BT-549 breast it was 73.4%; in the assay with MDA-MB-435 melanoma, 1.09% (active); in the assay on SW-620 colon it was 0.933% (active); in the assay with MCF7 breast, 41.5%; with HCT-116 colon, 6.32% (active). Further, the figures for the growth in the assay with HCC-2998 colon and in the assay with KM12 colon were -53.9% (active) and -35.4% (active), respectively.
`O=[N+]([O-])c1cccc(-c2nc3sccn3c2-c2ccnc(NCCCNS(=O)(=O)c3ccc(Cl)cc3)n2)c1`: the growth with T-47D breast was 6.46% (active); with BT-549 breast, 30.2%; with MDA-MB-435 melanoma, 33.4%; in the assay on SW-620 colon, 90.1%; in the assay on MCF7 breast, 33.2%; with HCT-116 colon, 53.3%. Moreover, the growth in the assay on HCC-2998 colon was 116%; with KM12 colon, 39.2%.
As to `C=C[C@@H]1C[C@@H]2Cc3cc(Cl)ccc3N1O2`, the growth in the assay with T-47D breast is 103%; in the assay with BT-549 breast, 105%; in the assay with MDA-MB-435 melanoma it was 92.5%; in the assay with SW-620 colon, 96.7%; in the assay with MCF7 breast it was 112%; with HCT-116 colon, 98.2%. Further, the growth in the assay with HCC-2998 colon is 94.2%; in the assay on KM12 colon it was 97.3%.
With `COc1ccc(/C=N\NC(=O)CN2CCN(c3cc4c(cc3F)c(=O)c(C(=O)N/N=C/c3ccc(OC)c(OC)c3)cn4C3CC3)CC2)cc1OC`, the growth in the assay on T-47D breast is 3.79% (active); in the assay with BT-549 breast it was -11.1% (active); with MDA-MB-435 melanoma it was -49.7% (active); in the assay on SW-620 colon, 4.64% (active); in the assay with MCF7 breast, -4.9% (active); in the assay with HCT-116 colon it was 13.3%. In addition, the figures for the growth in the assay with HCC-2998 colon and in the assay on KM12 colon were -10.8% (active) and 7.04% (active), respectively.
Regarding `C=C(C)[C@@H]1C[C@@H]2Cc3cc(Cl)ccc3N1O2`, the growth was 106% with T-47D breast; 99.6% in the assay with BT-549 breast; 99.4% in the assay on MDA-MB-435 melanoma; 96.7% in the assay with SW-620 colon; 100% in the assay with MCF7 breast; 96.1% with HCT-116 colon. Moreover, the growth with HCC-2998 colon is 99.1%; with KM12 colon it was 105%.
As for `CCCCOc1ccc(/C=C2/SC(N3CCOCC3)=NC2=O)cc1OCC`, the growth with T-47D breast is 80.6%; in the assay on BT-549 breast, 83%; with MDA-MB-435 melanoma it was 99.6%; in the assay on SW-620 colon, 96.9%; in the assay with MCF7 breast, 99.4%; in the assay with HCT-116 colon, 93.2%. Also, the growth in the assay with HCC-2998 colon was 109%; in the assay with KM12 colon, 98.7%.
Turning to `CCOC(=O)c1cc(C(=O)c2cc(OC)c(OC)c(OC)c2)n2c1ccc1ccccc12`, the growth in the assay with T-47D breast is 11.1%; in the assay on BT-549 breast it was 66.9%; in the assay with MDA-MB-435 melanoma, -54.6% (active); in the assay with SW-620 colon it was 18.8%; in the assay with MCF7 breast, 12.1%; in the assay with HCT-116 colon it was 25.8%. In addition, the growth is 69.5% in the assay with HCC-2998 colon and 28.5% in the assay with KM12 colon.
As for `COC(=O)c1cc(=O)nc(N/N=C/c2ccco2)s1`, the growth is 87.8% in the assay on T-47D breast; 109% in the assay on BT-549 breast; 114% with MDA-MB-435 melanoma; 108% in the assay with SW-620 colon; 39.5% in the assay with MCF7 breast; 93.8% in the assay on HCT-116 colon. Also, the values for the growth in the assay on HCC-2998 colon and in the assay with KM12 colon were 102% and 101%, respectively.
In the case of `O=C(Nc1ccncc1)C(=O)c1cn(S(=O)(=O)c2ccc(Oc3ccccc3)cc2)c2ccccc12`, the growth with T-47D breast was 66.4%; in the assay with BT-549 breast, 94.9%; with MDA-MB-435 melanoma it was 94.1%; with SW-620 colon it was 94.2%; in the assay with MCF7 breast, 94.3%; with HCT-116 colon, 87.9%. Further, the results for the growth in the assay on HCC-2998 colon and in the assay on KM12 colon were 81.5% and 99.1%, respectively.
Turning to `Cn1cc(-c2cnc3ccc(NC(=O)Nc4ccc(F)c(Br)c4)cc3n2)cn1`, the growth is -38.1% (active) in the assay with T-47D breast; 20.5% with BT-549 breast; 21.5% with MDA-MB-435 melanoma; 39.8% in the assay with SW-620 colon; 3.7% (active) in the assay on MCF7 breast; 22% in the assay with HCT-116 colon. In addition, the growth with HCC-2998 colon is 49.2%; with KM12 colon it was 12.7%.
For `Cc1cc(C2=NNC(=O)Cc3cc4c(cc32)OCCO4)cc(C)c1N`, the growth in the assay on T-47D breast was 46.1%; in the assay with BT-549 breast, 30.7%; in the assay with MDA-MB-435 melanoma it was -12.6% (active); in the assay on SW-620 colon, 26.5%; in the assay with MCF7 breast it was 16.7%; in the assay on HCT-116 colon it was 20.4%. Besides, the values for the growth in the assay with HCC-2998 colon and in the assay on KM12 colon were 48.8% and 24%, respectively.
In the case of `CN(C[C@H]1Cc2c(cccc2N2CCN(Cc3ccccn3)CC2)CN1)[C@H]1CCCc2cccnc21`, the growth is 44.6% in the assay on T-47D breast; 81.9% in the assay on BT-549 breast; 69.6% with MDA-MB-435 melanoma; 51.3% with SW-620 colon; 44.1% in the assay on MCF7 breast; 30.8% with HCT-116 colon. The growth was 94% in the assay with HCC-2998 colon and 51.7% with KM12 colon.
In the case of `C=C(C)[C@@H]1C[C@@H]2Cc3ccc(Cl)c(C)c3N1O2`, the growth in the assay with T-47D breast is 89.1%; in the assay on BT-549 breast, 101%; in the assay on MDA-MB-435 melanoma, 94.4%; in the assay with SW-620 colon it was 106%; in the assay on MCF7 breast, 107%; in the assay on HCT-116 colon, 95.9%. Further, the growth in the assay with HCC-2998 colon was 90.5%; in the assay with KM12 colon, 104%.
